# Experimental data as given in ChEMBL document CHEMBL4513146, “CO-ADD screening of Karazin Kharkiv National University (Ukraine) compounds”.
# Results with a measured potency or affinity are listed apart.
# Legend:
# [1] = tested on: Klebsiella pneumoniae; conditions: Concentration 32 ug.mL-1;; ASSAY_TEST Inhibition of Bacterial Growth; detection method Absorption (OD600); MEDIA CAMHB; plate type 384well; NBS; CORNING #3640; time 18 hr
# [2] = tested on: Candida albicans; conditions: Concentration 32 ug.mL-1; ASSAY_TEST Inhibition of Fungal Growth; detection method Absorption (OD530)
# [3] = tested on: Cryptococcus neoformans; conditions: Concentration 32 ug.mL-1; ASSAY_TEST Inhibition of Fungal Growth; detection method Resazurin; Absorption (OD600-OD570); plate type 384well; NBS; CORNING #3640
SMILES,Inhibition [1] [%],Inhibition [2] [%],Inhibition [3] [%]
O=c1c2sccc2n2c(=O)n(Cc3c(F)cccc3Cl)nc2n1Cc1cccs1,11.77,-0.79,-29.08
O=C(CSc1nnc2ccc(C(=O)NCc3ccccc3)cn12)Nc1ccccc1Br,13.28,5.15,-20.85
CCOc1ccc(-n2ccn3c(SCC(=O)Nc4ccc(C)cc4Cl)nnc3c2=O)cc1,9.51,5.12,-6.58
O=C(Cn1nc2c(N3CCOCC3)nccn2c1=O)Nc1cc(C(F)(F)F)ccc1Cl,12.08,2.84,-4.39
CC(C)c1nnc2c(SCC(=O)Nc3ccc(Br)cc3F)nc3ccccc3n12,8.89,0.43,-17.6
O=C(Cn1nc2c(Oc3ccccc3)nccn2c1=O)Nc1ccc(Br)cc1F,-1.93,5.04,-11.28
O=c1c2sccc2n2c(=O)n(Cc3ccc(Br)cc3)nc2n1CCc1ccccc1,-2.03,27.87,-16.22
CCc1ccccc1Sc1nccn2c(=O)n(CC(=O)NCc3ccc(OC)cc3)nc12,1.83,2.04,-1.62
CCOc1ccc(-n2ccn3c(SCC(=O)Nc4cc(F)ccc4F)nnc3c2=O)cc1,6.4,2.5,-1.21
COc1ccc(-c2cc3c4nn(CC(=O)Nc5cc(Cl)ccc5C)c(=O)n4ccn3n2)cc1,1.98,1.63,-6.61
CC(C)c1ccc(NC(=O)Cn2nc3c(Sc4ccccc4)nccn3c2=O)cc1,-10.24,23.16,-7.48
CCc1ccccc1NC(=O)Cn1nc2c(SC3CCCCC3)nccn2c1=O,9.89,-0.63,-27.01
O=C(CCc1nnc2c3cc(-c4ccc(F)cc4)nn3ccn12)N1CCC(Cc2ccccc2)CC1,4.22,-1.12,-13.61
Cc1ccc(Sc2nccn3c(=O)n(CC(=O)Nc4ccc(Br)cc4C)nc23)c(C)c1,-0.35,-0.15,-17.66
CCc1ccc(NC(=O)Cn2nc3c(Oc4cccc(OC)c4)nccn3c2=O)cc1,-4.18,2.5,-4.27
CCc1nnc2c(S(=O)(=O)N(Cc3cc(F)cc(F)c3)c3cccc(F)c3)cccn12,12.81,4.8,-5.16
O=S(=O)(c1ccc2nncn2c1)N(Cc1ccccc1F)c1ccc2c(c1)OCO2,9.89,1.66,-6.91
COC(=O)c1ccc(NC(=O)Cn2nc3c(N4CCOCC4)nccn3c2=O)cc1,12.49,2.39,-14.01
Cc1nnc2c(SCC(=O)Nc3ccc(C#N)cc3)nc3ccccc3n12,5.06,-1.44,-16.12
N#CCn1nc2n(Cc3ccccc3)c(=O)c3ccccc3n2c1=O,8.96,-1.85,-7.48

SMILES,Inhibition [1] [%],Inhibition [2] [%],Inhibition [3] [%]
O=c1c2nnc(SCc3cccc(F)c3)n2ccn1-c1ccc(Br)cc1,8.43,4.16,-10.68
COc1ccc(-c2cc3c4nn(CC(=O)Nc5ccc(C)cc5)c(=O)n4ccn3n2)cc1,7.98,8.11,-26.93
CCc1cccc(NC(=O)Cn2nc3ccc(SC4CCCCC4)nn3c2=O)c1,16.99,2.91,-22.11
COc1ccccc1NC(=O)CSc1nnc2c(=O)n(-c3ccc(C)c(C)c3)ccn12,7.95,1.21,-7.82
Cc1c(Cl)cccc1-n1ccn2c(=O)n(Cc3ccc(Cl)cc3)nc2c1=O,2.87,1.02,-15.09
CC(C)(C)NC(=O)Cn1nc2n(Cc3ccco3)c(=O)c3sccc3n2c1=O,9.07,1.61,-14.16
COc1ccc(NC(=O)Cn2nc3nc(N4CCOCC4)ccn3c2=O)cc1F,8.85,5.37,-8.95
COc1ccc(CCn2c(=O)c3sccc3n3c(=O)n(Cc4ccc(F)cc4)nc23)cc1OC,6.56,11.53,-31.44
Cc1cccc(NC(=O)Cn2nc3ccc(-c4ccc(Cl)cc4)nn3c2=O)c1,7.75,3.82,-6.79
Cc1cccc(C)c1NC(=O)Cn1nc2ccc(SCc3ccc(Cl)cc3)nn2c1=O,-2.95,27.65,-10.13
Cc1ccc(NC(=O)Cn2nc3c4cc(-c5ccc(Cl)cc5)nn4ccn3c2=O)cc1C,9.71,6.69,-22.86
O=C(CSc1nnc2c(=O)n(-c3ccc(F)c(F)c3)ccn12)c1ccccc1Cl,10.86,3.43,-7.06
Cc1cccc(NC(=O)c2ccc3nn(CC(=O)N4CCc5ccccc5C4)c(=O)n3c2)c1,-2,12.37,-12.59
CCOc1ccc(-n2ccn3c(SCC(=O)c4cccc(OC)c4)nnc3c2=O)cc1,9.6,2.55,-9.06
Cc1cccc(NC(=O)Cn2nc3nc(N4CCCCCC4)ccn3c2=O)c1C,16.3,1.23,-8.73
Cc1cccc(NC(=O)Cn2nc3c(SC4CCCCC4)nccn3c2=O)c1C,7.9,-1.44,-15.81
Cc1ccc(-c2cc3c4nn(CC(=O)Nc5ccc(F)cc5)c(=O)n4ccn3n2)cc1C,-3.72,22.53,-20.65
COc1ccc(-c2cc3c4nn(CC(=O)Nc5cc(C)cc(C)c5)c(=O)n4ccn3n2)cc1,9.4,2.5,-4.71
COc1ccc(NC(=O)Cn2nc3cc(C)nc(Nc4ccc(F)c(C)c4)n3c2=O)cc1,10.41,4.68,-7.34
Cc1ccc(-c2cc3c4nn(CC(=O)Nc5c(C)cccc5C)c(=O)n4ccn3n2)cc1,9.73,-0.52,-14.67

SMILES,Inhibition [1] [%],Inhibition [2] [%],Inhibition [3] [%]
CCOc1cccc(CNC(=O)CCc2nnc3ccc(-c4ccc(C)cc4)nn23)c1,8.62,2,-6.55
Cc1ccc(NC(=O)Cn2nc3c(Sc4ccccc4)nccn3c2=O)c(Br)c1,0.72,22.67,-9.68
O=C(CSc1nnc2c(=O)n(-c3ccccc3)ccn12)Nc1ccc(F)cc1F,1.13,1.82,-4.59
COc1ccc(NC(=O)CSc2nnc3c(=O)n(-c4ccccc4OC)ccn23)cc1Cl,12.69,3.75,-12.03
CC(C)c1ccc(NC(=O)Cn2nc3c(N4CCCC4)nccn3c2=O)cc1,11.79,2.06,-12.68
CC(C)CCn1c(=O)c2ccc(C(=O)NC3CCCCC3)cc2n2c(=S)[nH]nc12,1.69,2.77,-13.59
O=C(Cn1nc2c(SC3CCCCC3)nccn2c1=O)Nc1ccc(Cl)cc1F,10.76,1.51,-29.46
CCCNC(=O)CSc1nnc2c(=O)n(-c3ccc(F)cc3)ccn12,12.9,2.11,-15.58
CCC(C)NC(=O)Cn1nc2n(Cc3ccco3)c(=O)c3sccc3n2c1=O (configuration not stated),10.15,-0.07,-9.56
CCOc1ccc(-n2ccn3c(SCC(=O)NCc4ccc(Cl)cc4)nnc3c2=O)cc1,11.7,0.49,-7.68
CC(C)Cn1c(=O)c2sccc2n2c(=O)n(Cc3cccc(Br)c3)nc12,8.23,-0.42,-24.19
Cc1ccc(C)c(CN(c2cccc(Cl)c2)S(=O)(=O)c2cccn3c(C)nnc23)c1,5.81,2.43,-8.33
O=C(Cn1nc2c3c4c(sc3ncn2c1=O)CCCC4)N1CCc2ccccc2C1,9.79,4.18,-11.61
CCC(C)NC(=O)CCn1c(=O)c2ccccc2n2c(=O)n(CC(=O)NCc3cccs3)nc12 (configuration not stated),12.47,0.11,-24.13
Cc1ccc(-c2cc3c4nnc(CCC(=O)N5CCN(c6ccccc6F)CC5)n4ccn3n2)cc1C,8.56,3.28,-23.24
Cc1ccc(C)c(NC(=O)Cn2nc3c(SCc4ccc(Cl)cc4)nccn3c2=O)c1,13.13,3.07,-22.73
COc1cccc(CN(c2ccc(F)c(F)c2)S(=O)(=O)c2ccc3nncn3c2)c1,0.45,4.56,-8.9
Cc1ccc(Sc2nccn3c(=O)n(CC(=O)Nc4cccc(Br)c4)nc23)c(C)c1,7.97,8.72,-18.33
Cc1ccc(NC(=O)Cn2nc3c(Sc4ccccc4)nc4ccccc4n3c2=O)cc1C,0.03,0.48,-2.74
